Test results as given in PubChem BioAssay (EPA / NIEHS).
Calls of active or inactive are those of the source. The calls were made as follows: active = hit-call score of the fitted dose curve at least 0.9, where 1 is the maximum; inactive = score below 0.9.

Tests used:
[1] = ATG_GRE_CIS: Attagene CIS-FACTORIAL HepG2 Assay for human Glucocorticoid Response Elements (GRE) (AID 2282947); settings: HepG2 GRE cis-reporter, Attagene multiplex mRNA; actives raise or lower the signal
Method in brief: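 Following 24 h chemical exposure of transiently transfected HepG2 cells, total RNA was reverse-transcribed and reporter cDNA amplified, fluorescently labelled and sized by capillary electrophoresis. Signal gain or loss was fitted relative to DMSO vehicle.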

[2] = ATG_M_32_CIS: Attagene CIS-FACTORIAL HepG2 Assay for M32 Transcription Factor (Internal Marker) (AID 2282949); settings: HepG2 Attagene cis-factorial M32 reporter, mRNA; actives raise or lower the signal;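 also: background control marker of the multiplexed CIS panel rather than a real target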
Method in brief: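 HepG2 cells transiently transfected with multiplexed cis-regulated reporter units, dosed 24 h. Reporter mRNA quantified by RT-PCR, 6-FAM labelling, HpaI digestion and capillary electrophoresis; bidirectional fit vs DMSO.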

[3] = ATG_M_06_CIS: Attagene CIS-FACTORIAL HepG2 Assay for M06 Transcription Factor (Internal Marker) (AID 2282950); settings: HepG2 Attagene CIS-FACTORIAL M06 internal marker reporter; actives raise or lower the signal
Method in brief: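 Fluorescence-labelled RT-PCR products from cis-promoter reporter units, cut with HpaI and resolved by capillary electrophoresis, give the signal. Cells are human HepG2, dosed for 24 h. Serves as background control, fitted relative to DMSO.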

[4] = target: Hepatocyte nuclear factor 6 (Homo sapiens) (UniProt Q9UBC0); assay: ATG_HNF6_CIS: Attagene CIS-FACTORIAL HepG2 Assay for human Hepatocyte Nuclear Factor 6 (HNF6) (AID 2282952); settings: HepG2 Attagene cis-factorial HNF6 reporter transcription; actives raise or lower the signal
Chain of Hepatocyte nuclear factor 6 (Homo sapiens) (Q9UBC0 whole entry, looked up): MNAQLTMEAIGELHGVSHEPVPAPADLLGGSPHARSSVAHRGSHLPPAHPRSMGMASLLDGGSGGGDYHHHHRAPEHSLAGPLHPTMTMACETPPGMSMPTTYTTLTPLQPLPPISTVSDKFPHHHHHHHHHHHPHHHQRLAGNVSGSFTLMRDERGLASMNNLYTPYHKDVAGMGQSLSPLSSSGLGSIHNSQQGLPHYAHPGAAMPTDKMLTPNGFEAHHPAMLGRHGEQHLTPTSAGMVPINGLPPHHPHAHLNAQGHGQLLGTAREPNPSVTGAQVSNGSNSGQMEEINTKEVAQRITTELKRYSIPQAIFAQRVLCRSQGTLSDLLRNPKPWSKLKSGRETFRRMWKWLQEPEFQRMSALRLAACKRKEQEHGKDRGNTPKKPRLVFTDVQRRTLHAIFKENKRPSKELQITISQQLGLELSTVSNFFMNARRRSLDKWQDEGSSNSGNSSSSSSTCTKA
Method in brief: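 HepG2 cells transiently transfected with cis-element-driven multiple reporter transcription units, dosed 24 h; reporter mRNA quantified by RT-PCR, FAM primer extension, HpaI digestion and capillary electrophoresis; bidirectional fit versus DMSO baseline.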

[5] = ATG_MRE_CIS: Attagene CIS-FACTORIAL HepG2 Assay for human Metal Responsive Element (MRE) (AID 2282954); settings: HepG2 MRE cis-reporter transcription, Attagene multiplex; actives raise or lower the signal
Method in brief: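 Step one: transfect HepG2 with cis-regulated reporter units. Step two: dose 24 h. Step three: isolate RNA, RT-PCR, 6-FAM label, HpaI digest, capillary electrophoresis. Fit bidirectionally to DMSO.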

[6] = ATG_PBREM_CIS: Attagene CIS-FACTORIAL HepG2 Assay for human Phenobarbital-responsive Enhancer Module (PBREM) (AID 2282955); settings: HepG2 PBREM cis-reporter, Attagene multiplexed transcription; actives raise or lower the signal
Method in brief: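 After a 24 h incubation with test chemical, transfected HepG2 cells yield total RNA; reporter-specific RT-PCR products are fluorescently labelled, HpaI-digested and resolved by capillary electrophoresis against ROX size standards.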

[7] = ATG_ISRE_CIS: Attagene CIS-FACTORIAL HepG2 Assay for human Interferon Regulatory Factor 1 (IRF1) binding to an Interferon-Stimulated Response Element (ISRE) (AID 2282948); settings: HepG2 ISRE cis-reporter (Attagene), mRNA transcription readout; actives raise or lower the signal
Method in brief: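 Transiently transfected HepG2 cells carrying cis-element reporter units, dosed 24 hours. Reporter mRNA quantified by RT-PCR, fluorescent primer extension, HpaI digestion and capillary electrophoresis. Bidirectional fitting relative to DMSO.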

[8] = target: Hypoxia-inducible factor 1-alpha (Homo sapiens) (UniProt Q16665); assay: ATG_HIF1a_CIS: Attagene CIS-FACTORIAL HepG2 Assay for human Hypoxia Inducible Factor 1 (HIF1A) (AID 2282951); settings: HepG2 Attagene cis-factorial HIF1a reporter transcription; actives raise or lower the signal
Chain of Hypoxia-inducible factor 1-alpha (Homo sapiens) (Q16665 whole entry, looked up): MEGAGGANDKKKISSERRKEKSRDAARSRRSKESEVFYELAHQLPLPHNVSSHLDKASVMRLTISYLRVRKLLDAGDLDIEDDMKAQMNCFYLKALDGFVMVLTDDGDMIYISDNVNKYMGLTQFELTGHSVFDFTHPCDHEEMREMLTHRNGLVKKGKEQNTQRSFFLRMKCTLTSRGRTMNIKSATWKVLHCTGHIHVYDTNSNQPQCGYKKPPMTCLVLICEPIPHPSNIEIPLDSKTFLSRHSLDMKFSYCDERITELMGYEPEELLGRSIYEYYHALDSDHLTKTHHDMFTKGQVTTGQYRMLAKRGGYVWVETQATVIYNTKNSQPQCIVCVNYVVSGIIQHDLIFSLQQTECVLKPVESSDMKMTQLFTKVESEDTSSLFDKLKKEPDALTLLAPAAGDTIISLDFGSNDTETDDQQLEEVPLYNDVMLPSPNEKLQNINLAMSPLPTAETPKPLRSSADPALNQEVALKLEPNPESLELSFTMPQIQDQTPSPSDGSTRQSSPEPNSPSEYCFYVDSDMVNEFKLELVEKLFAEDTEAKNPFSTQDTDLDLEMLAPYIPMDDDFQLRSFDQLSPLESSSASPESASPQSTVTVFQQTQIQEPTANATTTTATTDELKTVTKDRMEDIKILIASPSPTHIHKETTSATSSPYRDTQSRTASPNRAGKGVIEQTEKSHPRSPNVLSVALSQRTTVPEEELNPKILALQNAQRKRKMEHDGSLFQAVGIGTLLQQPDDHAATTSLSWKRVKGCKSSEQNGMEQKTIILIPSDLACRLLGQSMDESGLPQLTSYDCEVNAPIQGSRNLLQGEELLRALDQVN
Method in brief: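 In this multiplexed cell assay, HepG2 cells bearing transfected cis reporters are dosed for 24 h and reporter mRNA is read by RT-PCR plus capillary electrophoresis; signal increases and decreases are both scored against DMSO.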

[9] = target: Heat shock factor protein 1 (Homo sapiens) (UniProt Q00613); assay: ATG_HSE_CIS: Attagene CIS-FACTORIAL HepG2 Assay for human Heat Shock Transcription Factor 1 (HSE) (AID 2282953); settings: HepG2 HSE cis-reporter, Attagene RNA transcription; actives raise or lower the signal
Chain of Heat shock factor protein 1 (Homo sapiens) (Q00613 whole entry, looked up): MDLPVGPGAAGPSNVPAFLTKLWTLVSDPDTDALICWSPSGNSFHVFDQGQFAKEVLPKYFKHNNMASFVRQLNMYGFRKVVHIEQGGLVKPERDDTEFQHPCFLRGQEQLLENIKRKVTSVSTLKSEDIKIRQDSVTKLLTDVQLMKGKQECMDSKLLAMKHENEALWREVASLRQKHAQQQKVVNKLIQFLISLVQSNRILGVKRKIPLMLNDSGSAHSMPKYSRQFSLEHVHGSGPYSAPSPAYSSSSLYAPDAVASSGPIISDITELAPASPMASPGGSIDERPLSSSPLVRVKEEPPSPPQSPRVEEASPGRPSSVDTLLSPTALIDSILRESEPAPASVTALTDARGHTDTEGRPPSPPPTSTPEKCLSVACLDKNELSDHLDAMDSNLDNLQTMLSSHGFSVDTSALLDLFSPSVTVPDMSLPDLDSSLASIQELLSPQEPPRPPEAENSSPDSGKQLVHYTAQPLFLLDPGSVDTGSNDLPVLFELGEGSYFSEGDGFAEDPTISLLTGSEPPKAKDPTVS
Method in brief: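 After a 24 h incubation with test chemical, transfected HepG2 cells were harvested for RNA; reporter transcripts were measured by RT-PCR and capillary electrophoresis. Values reflect gain or loss of signal relative to DMSO.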

Measured: AC50

CCCCOCCOCCSC#N
inactive: [1] | [2] | [3] | [4] | [5] | [6]

CC(C)[C@@H]1CC[C@@H](C)CC1=O
inactive: [7] | [2] | [3] | [4] | [5]
active: [8] 38.4 µM

CCCC(=O)OCCC(C)CCC=C(C)C (centres undefined)
active: [4] 180 µM
inactive: [7] | [2] | [3] | [8] | [9] | [5] | [6]

O=[N+]([O-])c1ccc(C=Cc2ccc([N+](=O)[O-])cc2S(=O)(=O)O)c(S(=O)(=O)O)c1
inactive: [1] | [2] | [3] | [8] | [4] | [9] | [5] | [6]

C=C(C)C(=O)O[C@H]1C[C@@H]2CC[C@@]1(C)C2(C)C
active: [8] 73.3 µM
inactive: [7] | [2] | [3] | [4] | [9] | [5]

CC(C)(C)c1cc(CCC(=O)NN)cc(C(C)(C)C)c1O
inactive: [7] | [2] | [3] | [8] | [4] | [9] | [6]

OC1OC[C@@H](O)[C@H](O)[C@H]1O (some centres undefined)
inactive: [1] | [2] | [3] | [8] | [4] | [9] | [5] | [6]

C=C(C)C1CCC(C)CC1O (centres undefined)
inactive: [7] | [2] | [3] | [8] | [4] | [9]

ClCCCl
inactive: [1] | [2] | [3] | [8] | [4] | [9] | [6]

CCCCCC(=O)OCCc1ccccc1
inactive: [1] | [7] | [4] | [9] | [5]

NCCNCCN
inactive: [7] | [2] | [3] | [8] | [4] | [9] | [5] | [6]

CCCCCOC(=O)CCC
inactive: [7] | [2] | [3] | [8] | [4] | [9] | [5] | [6]

C=C(C)[C@@H]1CCC2=CC(=O)C[C@@H](C)[C@]2(C)C1
inactive: [7] | [2] | [3] | [8] | [4] | [5]

CCC(=O)OCCC(C)CCC=C(C)C (centres undefined)
inactive: [7] | [2] | [3] | [8] | [4] | [9] | [5] | [6]

Cc1ccc(C=O)s1
inactive: [7] | [2] | [3] | [8] | [4] | [9] | [5] | [6]

CNCCCC12CCC(c3ccccc31)c1ccccc12
inactive: [1] | [2] | [3] | [4] | [9] | [6]
active: [5] 16.6 µM

CCCCNC(=O)NS(=O)(=O)c1ccc(N)cc1
inactive: [7] | [2] | [3] | [8] | [4] | [9] | [5] | [6]

CCC(=O)OCc1ccccc1
inactive: [1] | [2] | [8] | [4] | [5]

O=C(COc1ccc(Cl)cc1)N1CCN(Cc2ccc3c(c2)OCO3)CC1
inactive: [2] | [3] | [4] | [6]
active: [7] 58 µM | [8] 19.8 µM | [9] 151 µM

O=C(O)c1cn(-c2ccc(F)cc2)c2cc(N3CCNCC3)c(F)cc2c1=O
inactive: [1] | [2] | [3] | [8] | [4] | [9] | [5]

CC(C)(CO)[N+](=O)[O-]
inactive: [1] | [2] | [3] | [8] | [4] | [9] | [5] | [6]

CCCC[n+]1ccccc1
inactive: [7] | [2] | [3] | [8] | [4] | [5]

CSc1nc(NC2CC2)nc(NC(C)(C)C)n1
active: [5] 65.7 µM
inactive: [7] | [2] | [3] | [8] | [4] | [9] | [6]

COC(C)CCO (centres undefined)
inactive: [2] | [3] | [8] | [4] | [9] | [5] | [6]

CO[Si](CCCn1c(=O)n(CCC[Si](OC)(OC)OC)c(=O)n(CCC[Si](OC)(OC)OC)c1=O)(OC)OC
inactive: [7] | [3] | [8] | [4] | [9] | [5] | [6]

Nc1nc2ccc([N+](=O)[O-])cc2s1
inactive: [3] | [8] | [4] | [9] | [5] | [6]
active: [7] 77.4 µM

O=C(O)CCCCCCCC(=O)O
inactive: [7] | [2] | [3] | [4] | [9] | [5]

CC(=O)c1c(C)cc(C(C)(C)C)cc1C
inactive: [2] | [8] | [4] | [9] | [6]

CCn1c2ccccc2c2cc(N)ccc21
active: [6] 37 µM
inactive: [2] | [3] | [8] | [4] | [9] | [5]

CC1(CO)CN(c2ccccc2)NC1=O (centres undefined)
inactive: [7] | [2] | [8] | [4] | [9] | [5]

CCOC(=O)c1ccccc1OC
inactive: [7] | [3] | [8] | [4] | [9] | [5]

O=S(=O)(O)NC1CCCCC1
inactive: [7] | [2] | [8] | [4] | [9] | [5] | [6]

O=C[C@H](O)[C@H](O)[C@H](O)CO
inactive: [7] | [2] | [3] | [8] | [4] | [5] | [6]

O=C(O)COCCN1CCN(C(c2ccccc2)c2ccc(Cl)cc2)CC1 (centres undefined)
inactive: [7] | [2] | [3] | [9] | [5] | [6]

CC(C)=CCC/C(C)=C/COC=O
inactive: [7] | [3] | [8] | [4] | [5] | [6]
